SMILES strings stand for the structures. The campaign covered roughly 69,000 compounds. About 8,600 (12%) showed an effect of 50% or more. The list comes from a sample in which strong results are over-represented; it also holds similar structures and randomly drawn compounds.

This experiment deals with Plasmodium berghei. Briefly: Screen against P. berghei liver stage (PbLuc), transformed with Luciferase, at 10uM. The following applies: tested at 10 uM. The experiment is classed as functional, HepG2.
In the case of `Cc1cccc(CN2CCC3(CC2)CN(c2cccnc2)C(=O)CO3)n1`, the INHIBITION is reported as 30.3%.

As for `Cc1nc(C)n(CC2CN(CCOc3cccc(F)c3)CCO2)n1` (stereo not given), the INHIBITION is on record as -21.7%.

`COc1ccc(CN2CCOC3(CCCN(c4nnc(C)o4)C3)C2)cc1` (stereo not given): the INHIBITION stood at 31.8%.

Consider `CC1CN(C)CCN1CC(=O)NCCOc1cccc(F)c1` (stereo not given), for which the INHIBITION was 22.007%.

Turning to `O=C(NC1CC1)[C@H]1C[C@H]2OCC[C@H]2N(Cc2ccc(F)cc2)C1`, the INHIBITION is on record as -15.3%.

On to `COc1ccnc(CN2CCC(O)(c3ccc(C)cn3)CC2)c1OC`, for which the INHIBITION was -23.4%.

Take `CCN1CCN(C(=O)c2ccc3c(c2)OCC(=O)N3)[C@H]2CS(=O)(=O)C[C@H]21`: the INHIBITION amounted to 58.2%.

With `Cc1ccc(C(=O)N2CCn3cnc(COCC4CC4)c3C2)cn1`, the INHIBITION came to 45.2%.

Turning to `CCn1c(C)cc(C(=O)N2CCc3nnc(N)cc3C2)c1C`, the INHIBITION came to 68.8%.

On to `CCS(=O)(=O)N1CCC(NC(=O)c2ccccc2O)CC1`, for which the INHIBITION is -33.32%.

In the case of `Cn1ccnc1CN1CCN(Cc2noc(C3CC3)n2)CC1`, the INHIBITION stood at -15.5%.

For `NC(=O)c1ccc(CN2CCCC(N3CCCC3)C2)cc1` (stereo not given), the INHIBITION is recorded as -3.95%.

Turning to `COCCCNC(=O)c1cn(C(C)C)cc2c(=O)[nH]nc1-2`, the INHIBITION is 14.9%.

As to `Cc1nc(C)n(CC2CCCN2Cc2nc(-c3ccccn3)no2)n1` (stereo not given), the INHIBITION is 32.7%.

As to `Cc1cccc(OCCN2CCN(Cc3cnn(CCO)c3)CC2)c1`, the INHIBITION worked out at 32.9%.

Turning to `CCn1cc(CN(C)C(=O)c2cc(C(F)(F)F)n(C)n2)cn1`, the INHIBITION is -6.42%.

In the case of `O[C@@H]1CN(Cc2ccncc2)C[C@H]1Oc1ccccc1`, the INHIBITION was 39.7%.

`CN(Cc1nnc2ccccn12)C(=O)CC1CCCCC1`: the INHIBITION was determined as 10.7%.

For `Cc1nc(N2CCN(C(=O)c3cccnc3)CC2)cc(-n2cccc2)n1`, the INHIBITION is 32.4%.

In the case of `CCOC(=O)[C@@H]1[C@@H](c2ccccc2)CN2CCNC[C@H]12`, the INHIBITION is listed as 50.2%.

Turning to `COCC1CN(C(=O)Cc2ccccn2)Cc2cn(CC3CC3)nc21` (stereo not given), the INHIBITION is -26%.

In the case of `Cc1cccc(C)c1OC1CCN(Cc2ccn(C)c(=O)c2)CC1`, the INHIBITION turned out to be 58%.

For `Cc1ccc(CN2CC[C@H]3OCC[C@@H](c4nc(C)no4)[C@H]3C2)cc1`, the INHIBITION is given as 36.4%.

Regarding `COc1ccccc1OC1CCN(c2ccncc2)CC1`, the INHIBITION came out at -2.93%.

As for `COCC1CC2(CCN(Cc3ccco3)CC2)CN1C(C)C` (stereo not given), the INHIBITION is listed as 14.6%.

Take `COc1c(CNCc2ccc(C(=O)N(C)C)cc2)c(C)nn1C`: the INHIBITION is recorded as 56.3%.

Regarding `CN1CC(=O)N(c2cccc(F)c2)CC12CCN(Cc1ccsc1)C2` (stereo not given), the INHIBITION is listed as 23.6%.

With `COc1ncc(CN(CCCN2CCOCC2)Cc2ccc(C)o2)cn1`, the INHIBITION is on record as 30.4%.

Take `C=C(Cl)CN1CCC(C(=O)c2cc(F)ccc2F)CC1`: the INHIBITION worked out at 17.8%.

Consider `Cc1nc2sccn2c1C(=O)N1CCn2nc(C(=O)NC3CC3)cc2C1`, for which the INHIBITION was 25.5%.

As to `Cc1ccc(CN2CCOCS2(=O)=O)cc1F`, the INHIBITION is recorded as 38%.

Regarding `CCC(C)(C)C(=O)Nc1ccc2ccn(CC(=O)NC)c2c1`, the INHIBITION amounted to -3.47%.

For the molecule `Cn1cc(C(=O)NCc2cncc3c2CCN(CC2CC2)C3)cn1`, the INHIBITION worked out at 28.5%.

With `c1cnc(N2CCO[C@H]3[C@H](OCC4CC4)CC[C@@H]32)nc1`, the INHIBITION was 21.6%.

For `O=C(Cc1ccccc1)NCc1ncc(-c2ccccc2C(=O)O)cn1`, the INHIBITION is given as 1.65%.

For `CCOC(=O)c1cnn(-c2cc(Oc3cc(C)ccc3C)ncn2)c1N`, the INHIBITION came out at 18.6%.

Regarding `Cc1nc2c(c(NC(C)c3nnn[nH]3)n1)Cc1ccccc1OC2` (stereo not given), the INHIBITION is given as -45.5%.

In the case of `CC(=O)N1CCCN(C(=O)NC(C)c2ccc(C)o2)CC1` (stereo not given), the INHIBITION is on record as 11.3%.

Consider `Cc1nc(CO[C@@H]2CN(Cc3cccs3)[C@@H]3COC[C@@H]32)cs1`, for which the INHIBITION is -33.3%.

As for `Cc1ccnc(C2(C)CCCN2C(=O)c2cnccn2)n1` (stereo not given), the INHIBITION was 6.32%.

As to `CC(NC(=O)Nc1cccnc1N1CCCC1)c1ccncc1` (stereo not given), the INHIBITION was 7.12%.

As to `CCn1c(Cn2cncn2)nnc1C1CCN(CC2[C@H]3CNC[C@@H]23)CC1` (stereo not given in full), the INHIBITION was determined as 57.1%.

As for `c1nc(N2CCOCC2)ncc1-c1cncn1CCCN1CCCCC1`, the INHIBITION worked out at 26.585%.

Consider `COc1ccc(C2CCCN2Cc2ccc(S(=O)(=O)N(C)C)o2)cc1` (stereo not given), for which the INHIBITION is reported as 37.4%.

Turning to `CCN(C)C(=O)c1cnc(-c2noc3cc(N4CCCCC4)ccc23)s1`, the INHIBITION stood at 76.3%.

On to `CCc1ncc(C(=O)N(CCOC)Cc2nccs2)cn1`, for which the INHIBITION was determined as 50.5%.

Turning to `O=C(Cc1cccc(F)c1)NCCNS(=O)(=O)C1CCCC1`, the INHIBITION turned out to be 25.3%.

With `CCNC(=O)NC(=O)CN1CCCC1c1nc(C2CCCCC2)co1` (stereo not given), the INHIBITION is recorded as 10.8%.

Take `Cc1nc(CN2CCO[C@H]3[C@H](OCC(=O)N(C)C)CC[C@@H]32)cs1`: the INHIBITION amounted to 10.6%.

`COc1cccc2c1OCC(C(=O)NCCc1nnc(C)s1)C2` (stereo not given): the INHIBITION is reported as 65.6%.

For `O=C1[C@H]2CN(C3CCOCC3)C[C@H]2CN1Cc1cccnc1`, the INHIBITION is reported as 92%.

Consider `COc1ccc(Cc2noc(-c3ccc(NC(C)CO)nc3)n2)cc1` (stereo not given), for which the INHIBITION amounted to 52.2%.

On to `c1ccc(CN2CCC3(CC2)CC(Oc2cccnc2)C3)nc1`, for which the INHIBITION is 31.2%.

As for `O=C(NC1CCS(=O)(=O)C1)N1CCN(c2cnccn2)CC1` (stereo not given), the INHIBITION was found to be 33%.

With `O=C(Cn1cc(C(=O)O)cn1)Nc1c(Cl)cccc1Cl`, the INHIBITION was 22.6%.

As for `CCc1nc(C2CCCN2Cc2nnc(Cc3ccccc3)o2)no1` (stereo not given), the INHIBITION is listed as 5.97%.

Consider `O=C(NCc1nnc2n1CCC2)c1cccc(Br)c1`, for which the INHIBITION was determined as -57.5%.

`COc1ccc(CNCCc2cccc(C(N)=O)c2)cc1C`: the INHIBITION stood at 11.8%.

As to `CN1CC2(CCN(Cc3cccnc3)CC2)c2cc(F)ccc21`, the INHIBITION was determined as -29.8%.

`CCc1nnc2n1CCN(C(=O)c1cc3c(F)cccc3[nH]1)C2`: the INHIBITION is on record as 21%.

Turning to `CN(C)S(=O)(=O)N1CC[C@]2(C[C@H](OCc3ccccn3)CO2)C1`, the INHIBITION stood at 57.1%.

`CCc1cnc(CN(C)C2CCN(CCNS(=O)(=O)CC)C2)o1` (stereo not given): the INHIBITION is -42%.

Turning to `CN(C)C(=O)CN1CCc2onc(-c3ccccc3F)c2C1`, the INHIBITION was -17.8%.

For `COc1ccc(CNC(=O)NC(C)(C(=O)O)c2ccco2)cc1F` (stereo not given), the INHIBITION was 53.9%.

For `Cc1nn(C)c2c(NCc3cccnc3)nc(C(C)C)nc12`, the INHIBITION came to -34%.

In the case of `Cn1cc(CN2CCOC(c3nccnc3-c3cccc(F)c3)C2)cn1` (stereo not given), the INHIBITION worked out at 23%.

For `COCC1CC2(CCN(C(N)=O)CC2)CN1Cc1csc(C)n1` (stereo not given), the INHIBITION is 41%.

`CSc1ccccc1C(=O)N1C[C@@H]2CC[C@H]1CN(C(=O)N(C)C)C2`: the INHIBITION is given as 21.2%.

Consider `CN1CCN([C@@H]2CCN(Cc3ccc4cc(F)ccc4n3)C[C@H]2O)CC1`, for which the INHIBITION was -13.5%.

For `CCNC(=O)O[C@H]1COCCN(c2nc3ccccc3s2)C1`, the INHIBITION is -3.58%.

(Values after ChEMBL document CHEMBL4513216, “Probing the Open Global Health Chemical Diversity Library for Multistage-Active Starting Points for Next-Generation Antimalarials” (ACS Infect Dis, 2020).)
